For 40 molecules, growth results are on record in PubChem BioAssay (NCI).

Several values for one entry are separate records, joined by “and”; a condition that tells them apart may be missing. Equal entries are not always repeated. This is part of a sample that, as a whole, favours compounds with a hit. Of some 83,000 tested, about 20% had one in any assay.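 Percent growth is the endpoint: 0 to 100 indicates growth inhibition (40 means 60% inhibition), 0 means no net growth, and negative values indicate cell death.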 Activity calls are given as the source filed them. The calls were made as follows: active = growth percent below 10; inactive = the rest.

The assay relates to HL-60(TB) leukemia. As to the kind of experiment: NCI-60 one-dose screen, 48 h (100 = growth as untreated, 0 = no growth, -100 = all killed). As to conditions: 10 µM unless noted.
For `O=C(CSc1nnc(-c2ccc(Cl)cc2)n1-c1ccccc1)Nc1ccc(Br)cc1`, the growth is 81.4% (inactive).
As to `Cc1cc(=O)oc2cc(OCCCOc3ccc(/C=C/C(=O)Nc4ccc(Cl)cc4)cc3)ccc12`, the growth is 86.1% (inactive).
The value for `CCCn1cnc2c(c1=N)C(c1ccc(Cl)cc1)c1sc3c(C)cccc3c1O2` (stereo not given) was -20% (active); that for `O=C(CCCCCCNC(=O)C(O)(O)C(F)(F)F)Nc1ccc(-c2ccccc2)cc1` was 13.1% (inactive); that for `CC1(C)CC[C@]2(C(=O)O)CC[C@]3(C)C(=CC[C@@H]4[C@@]5(C)CC/C(=N\OCCC#N)C(C)(C)[C@@H]5CC[C@]43C)[C@@H]2C1` was 148% (inactive).
The same measure for `Cn1c(SCC(=O)Nc2ccc(-c3nc4ccc([N+](=O)[O-])cc4[nH]3)cc2)nc2ccccc2c1=O`: 91.1% (inactive); for `Nc1nc(-c2cccc([N+](=O)[O-])c2)c(N=Nc2cccc(Cl)c2)s1`: 56.4% (inactive); for `COc1ccc(C(C)=C(c2ccc(OCCN3CCCCCC3)cc2)c2ccc(OCCN3CCCCCC3)cc2)cc1`: -46.9% (active).
As to `Cc1nc(-c2ccccc2O)ccc1C(=O)N=Nc1c(O)[nH]c2ccc(Br)cc12`, the growth is 114% (inactive).
Turning to `NS(=O)(=O)c1ccc(Nc2nc(SCc3ccccc3)nc3ccccc23)cc1`, the growth was 60.5% (inactive).
The same measure for `C/C=C/CC(C)C(O)[C@H](NC(=O)[C@@H]1CCCN1C(=O)[C@](C)(CC)NC(=O)CCCCCCCCC)C(=O)N[C@@](C)(CC)C(=O)N[C@@H](CCC(N)=O)C(=O)N[C@H](CCC(N)=O)C(=O)NC(C)(C)C(=O)NC(C)(C)C(=O)N[C@@H](CCC(N)=O)C(=O)N[C@H](CC(C)C)C(=O)N[C@H](CO)CC(C)C` (stereo not given in full): 52.5% (inactive) and -38.8% (active); for `CCCCCc1ccc(S(=O)(=O)Nc2cccc(-c3csc(NCCN4CCN(C)CC4)n3)c2)cc1`: 0.22% (active); for `CS(=O)(=O)c1ccc(-c2nn(-c3ccccc3)cc2/C=N/NC(=O)c2nc(N)n[nH]2)cc1`: 76.8% (inactive).
The same measure for `Cn1ccnc1C(=O)/C=C/c1ccc(NC(=O)c2c(F)c(F)c(F)c(F)c2F)cc1`: 78.3% (inactive).
The value for `NC(N)=Nc1ccc(Oc2cccc(Nc3ccc(Cl)c(C(F)(F)F)c3)c2)cn1` was -68% (active); that for `O=C1[C@@H]2Cc3c([nH]c4ccccc34)[C@H](c3c(Cl)cccc3Cl)N2C(=O)CN1C1CCN(CC2CCCCC2)CC1` was -25.1% (active).
`Oc1ccc(CSc2nnc(-c3ccc(Br)cc3)o2)c2cccnc12`: the growth is 23% (inactive).
The value for `Cc1cc2nc(C(Cl)Cl)nc(-c3ccc(S(=O)(=O)N(C)C)cc3)n2n1` was 0.868% (active); that for `CN(C)c1ccc(-c2cc(-c3c[nH]c4ccccc34)nc(N)c2C#N)cc1` was 20.6% (inactive); that for `CC1=C(C)C(=O)C(Nc2cccc(C(=O)OC(C)(C)C)c2)=C(Cl)C1=O` was 68% (inactive).
The same measure for `Cc1ccc(S(=O)(=O)NCCCNc2nc(Nc3ccc(N4CCN(C)CC4)cc3)nc3ccsc23)cc1`: -50.9% (active).
The value for `Cc1[nH]c(C(=O)Nc2ccccc2OCc2cccc(C(=O)N3CCC[C@@H](N)C3)c2)c(Cl)c1Cl` was -67.7% (active); that for `O=C(N/N=C\c1ccc([N+](=O)[O-])cc1)c1ccc2nc(-c3ccc(Br)cc3)[nH]c2c1` was 1.86% (active).
Regarding `C=C(C)C(=O)O[C@H]1C[C@@]2(C)OC(=CC2=O)/C(CO)=C\[C@H]2OC(=O)C(=C)[C@H]12`, the growth was -31.2% (active).
The same measure for `N#C/C(=C\c1ccc(-c2ccc(Cl)cc2Cl)o1)c1ccc(F)cc1`: 95.9% (inactive); for `CCN(CC)CCOc1ccc(C(=C(c2ccccc2)C2CCCC2)c2ccc(OCCN(CC)CC)cc2)cc1`: -40.9% (active).
For the molecule `COc1c(N2CC3CCCNC3C2)c(F)cc2c(=O)c(C(=O)N/N=C/c3ccc4c(c3)OCO4)cn(C3CC3)c12` (stereo not given), the growth was 75.8% (inactive).
Turning to `O=C1C(N2CCN(c3ccccc3)CC2)=C(Cl)C(=O)c2ncccc21`, the growth was 4.34% (active).
Regarding `C=CCn1c(SCC(=O)c2ccccc2)nnc1-c1c[nH]c2ccccc12`, the growth is 95.6% (inactive).
On to `C=C1C(=O)O[C@@H]2C[C@@H](C)/C=C\C(=O)[C@](C)(OC(C)=O)C[C@H](OC(=O)/C(C)=C\C)[C@@H]12`, for which the growth was -3.8% (active).
For `C#Cc1ccc(NC(=O)c2ccc(/C=C/C(=O)c3nccn3C)cc2)c(F)c1`, the growth was 7.29% (active).
The same measure for `O=C(CSc1nc2sc3c(c2c(=O)n1-c1ccc(Cl)cc1)CCCC3)NNC(=O)Nc1cccc(C(F)(F)F)c1`: 2.24% (active).
Turning to `Fc1ccc(-c2cc3nc(C(Cl)Cl)nc(-c4ccco4)n3n2)cc1`, the growth was -42.7% (active).
The same measure for `Brc1cccc(/C=N/Nc2nc(N/N=C/c3cccc(Br)c3)nc(N3CCOCC3)n2)c1`: -10.2% (active); for `Clc1ccc(-c2nc3ccc(/C(=N\N=C\c4ccccc4)c4ccccc4)cc3[nH]2)cc1`: 73.3% (inactive); for `CC1(C)[C@@H](O)CC[C@]2(C)[C@H]3CC[C@@H]4[C@H]5[C@H](C(=O)/C=C\c6ccc([N+](=O)[O-])cc6)CC[C@]5(O)CC[C@@]4(C)[C@]3(C)CC[C@@H]12`: 27.9% (inactive).
Turning to `Cc1ccc(C(=O)CSc2nc3ccccc3c(=O)n2C)cc1`, the growth was 87.4% (inactive).
The value for `C#Cc1nc(/C=C/CCCCCCC(=O)NO)cs1` was -64.8% (active).
The value for `Cn1c2ccc(Br)cc2c2c3c(c4c5cc(F)ccc5oc4c21)C(=O)N(O)C3=O` was 99.6% (inactive); that for `CS(=O)(=O)c1ccc(/C(=N/N=C(N)N)c2ccc(Cl)cc2)cc1` was 80% (inactive).
